Records with an inconclusive call do not appear. A number with no mark means an inactive call. Active and inactive are the calls of the source. Calls follow the shape of the dose curve; as a rule, active = well fitted curve in the direction sought with a large enough effect in the repeat runs; inconclusive = weak or mixed curves; inactive = no such curve, though single readings can be large; an effect the other way counts as inactive or inconclusive.
Legend:
[1] = A CellTox Green Cytotoxicity Assay to monitor cytotoxicity in HEK293 cells - 40 hour (AID 1224871); also: nearly all actives have a fitted effect of over 45% in size; also: potency is read from the fitted curve at half-maximal effect
Outline: (§1)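 Fluorescence from a DNA-binding dye excluded by viable cells was measured repeatedly in the same HEK293 wells (600 cells/well) during continuous compound exposure at 37 C. Each assay gives one read point: 0, 8, 16, 24, 32 or 40 h.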

[2] = qHTS RealTime-Glo MT Cell Viability Assay in HepG2 cells - 8 hour (AID 1224873); also: nearly all actives have a fitted effect of over 55% in size; also: potency is read from the fitted curve at half-maximal effect
Outline: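 HepG2 cells (600/well) mixed with RealTime-Glo MT reagent, settled 5 h at 37 C/5% CO2 before compound addition. Nonlytic NanoLuc luminescence from viable-cell prosubstrate reduction read repeatedly during 40 h treatment at 37 C.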

[3] = qHTS RealTime-Glo MT Cell Viability Assay in HEK293 cells - 40 hour (AID 1224874); conditions: RealTime-Glo luminescence; max response: hits give low values; also: nearly all actives have a fitted effect of over 50% in size; also: potency is read from the fitted curve at half-maximal effect
Outline: (§2)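 Luminescence, which tracks viable cell number through reduction of the prosubstrate to a NanoLuc substrate, was read over continuous 37 C culture. Cells (600/well) were premixed with reagent and rested 5 h before 23 nL of compound in DMSO was pinned.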

[4] = A CellTox Green Cytotoxicity Assay to monitor cytotoxicity in HEK293 cells - 24 hour (AID 1224875); also: nearly all actives have a fitted effect of over 45% in size; also: potency is read from the fitted curve at half-maximal effect; as to activity change: series mostly up to about 77 µM
Outline: as §1

[5] = A CellTox Green Cytotoxicity Assay to monitor cytotoxicity in HepG2 cells - 16 hour (AID 1224876); also: nearly all actives have a fitted effect of over 45% in size; also: potency is read from the fitted curve at half-maximal effect
Outline: (§3)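 Real-time cytotoxicity: fluorescence of a cell-impermeant cyanine dye binding DNA of dead HepG2 cells, measured repeatedly (0–40 h) during compound exposure at 37 C. Cells seeded 600/well with reagent, dosed after 5 h.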

[6] = qHTS RealTime-Glo MT Cell Viability Assay in HepG2 cells - 32 hour (AID 1224877); also: nearly all actives have a fitted effect of over 55% in size; also: potency is read from the fitted curve at half-maximal effect
Outline: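 Tox21 10K library screened in qHTS format on HepG2 cells carrying RealTime-Glo reagents. Compounds were added after a 5 h preincubation, and the luminescent signal from continuous culture was measured repeatedly during 40 h treatment.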

[7] = A CellTox Green Cytotoxicity Assay to monitor cytotoxicity in HepG2 cells - 24 hour (AID 1224878); also: nearly all actives have a fitted effect of over 45% in size; also: potency is read from the fitted curve at half-maximal effect
Outline: as §3

[8] = A CellTox Green Cytotoxicity Assay to monitor cytotoxicity in HepG2 cells - 40 hour (AID 1224879); also: nearly all actives have a fitted effect of over 40% in size; also: potency is read from the fitted curve at half-maximal effect
Outline: as §3

[9] = qHTS RealTime-Glo MT Cell Viability Assay in HEK293 cells - 0 hour (AID 1224880)
Outline: as §2

[10] = qHTS RealTime-Glo MT Cell Viability Assay in HEK293 cells - 16 hour (AID 1224872); also: nearly all actives have a fitted effect of over 50% in size; also: potency is read from the fitted curve at half-maximal effect; as to activity change, negative = cytotoxicity: top concentration of the series differs between compounds
Outline: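 Luminescence generated by NanoLuc from substrate produced by living HEK293 cells served as the viability signal. Each value reflects the reading at its stated time point during continuous 40 h compound exposure at 37 C.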
% is scaled to controls: 0 for no effect and ±100 for the full control effect.

| SMILES | Potency [1] | Potency [2] | Potency [3] | Potency [4] | Potency [5] | Potency [6] | Potency [7] | Potency [8] | Potency [9] | Potency [10] | max response [3] | activity change, negative = cytotoxicity [9] |
| --- | --- | --- | --- | --- | --- | --- | --- | --- | --- | --- | --- | --- |
| Nc1ccc2c3c(cccc13)-c1ccccc1-2 | 39.3 µM (active) | inactive | 27.8 µM (active) | 44.1 µM (active) | 39.3 µM (active) | inactive | 44.1 µM (active) | 44.1 µM (active) | inactive | – | – | – |
| CCOc1nc2cccc(C(=O)OC(C)OC(=O)OC3CCCCC3)c2n1Cc1ccc(-c2ccccc2-c2nn[nH]n2)cc1 (stereo unspecified) | 30.9 µM (active) | – | – | 34.6 µM (active) | – | – | 43.6 µM (active) | 43.6 µM (active) | – | 11 µM (active) | – | – |
| CCCCCCCCCCCCCCCC[N+](C)(C)CCN(Cc1ccc(OC)cc1)c1ncccn1 | 19 µM (active) | 10.7 µM (active) | 0.952 µM (active) | 8.49 µM (active) | 9.52 µM (active) | 6.01 µM (active) | 6.74 µM (active) | 6.01 µM (active) | inactive | – | – | – |
| O=C1Cc2cc(CCN3CCN(c4nsc5ccccc45)CC3)c(Cl)cc2N1 | 26.8 µM (active) | – | – | – | – | – | – | – | inactive | 23.9 µM (active) | – | – |
| O=C(Oc1ccccc1)c1ccccc1C(=O)Oc1ccccc1 | inactive | – | – | inactive | inactive | inactive | inactive | inactive | inactive | inactive | -2.84% | – |
| CCCCCCCCn1sc(Cl)c(Cl)c1=O | 1.95 µM (active) | 6.16 µM (active) | 3.47 µM (active) | 1.1 µM (active) | 7.76 µM (active) | 5.49 µM (active) | 11 µM (active) | 9.77 µM (active) | inactive | – | – | – |
| C[C@@H]1C[C@H]2[C@@H]3CCC4=CC(=O)C=C[C@]4(C)[C@@]3(Cl)[C@@H](O)C[C@]2(C)[C@@]1(OC(=O)c1ccco1)C(=O)CCl | inactive | – | – | inactive | inactive | – | inactive | inactive | inactive | inactive | -19.5% | – |
| [O-][n+]1ccccc1SSc1cccc[n+]1[O-] | 1.31 µM (active) | – | 1.17 µM (active) | 4.65 µM (active) | 9.28 µM (active) | 0.165 µM (active) | 1.47 µM (active) | 0.329 µM (active) | – | 1.31 µM (active) | – | -7.04% [at 15.8 µM] |
